Measured values reported in ChEMBL document CHEMBL4808148, “HDAC6 screening dataset using tau-based substrate in an enzymatic assay yields selective inhibitors and activators” (2021).
“And” between values parts separate entries of the source, which are not always exact repeats. Equal entries are not always repeated. Screen size: about 5,600 compounds; about 390 (7%) showed an effect of 50% or more. This is one part of a sample in which strong results are shown more often than they occur.

Molecular target: T1, Protein deacetylase HDAC6 (Homo sapiens) (UniProt Q9UBN7)
T1 sequence (whole entry): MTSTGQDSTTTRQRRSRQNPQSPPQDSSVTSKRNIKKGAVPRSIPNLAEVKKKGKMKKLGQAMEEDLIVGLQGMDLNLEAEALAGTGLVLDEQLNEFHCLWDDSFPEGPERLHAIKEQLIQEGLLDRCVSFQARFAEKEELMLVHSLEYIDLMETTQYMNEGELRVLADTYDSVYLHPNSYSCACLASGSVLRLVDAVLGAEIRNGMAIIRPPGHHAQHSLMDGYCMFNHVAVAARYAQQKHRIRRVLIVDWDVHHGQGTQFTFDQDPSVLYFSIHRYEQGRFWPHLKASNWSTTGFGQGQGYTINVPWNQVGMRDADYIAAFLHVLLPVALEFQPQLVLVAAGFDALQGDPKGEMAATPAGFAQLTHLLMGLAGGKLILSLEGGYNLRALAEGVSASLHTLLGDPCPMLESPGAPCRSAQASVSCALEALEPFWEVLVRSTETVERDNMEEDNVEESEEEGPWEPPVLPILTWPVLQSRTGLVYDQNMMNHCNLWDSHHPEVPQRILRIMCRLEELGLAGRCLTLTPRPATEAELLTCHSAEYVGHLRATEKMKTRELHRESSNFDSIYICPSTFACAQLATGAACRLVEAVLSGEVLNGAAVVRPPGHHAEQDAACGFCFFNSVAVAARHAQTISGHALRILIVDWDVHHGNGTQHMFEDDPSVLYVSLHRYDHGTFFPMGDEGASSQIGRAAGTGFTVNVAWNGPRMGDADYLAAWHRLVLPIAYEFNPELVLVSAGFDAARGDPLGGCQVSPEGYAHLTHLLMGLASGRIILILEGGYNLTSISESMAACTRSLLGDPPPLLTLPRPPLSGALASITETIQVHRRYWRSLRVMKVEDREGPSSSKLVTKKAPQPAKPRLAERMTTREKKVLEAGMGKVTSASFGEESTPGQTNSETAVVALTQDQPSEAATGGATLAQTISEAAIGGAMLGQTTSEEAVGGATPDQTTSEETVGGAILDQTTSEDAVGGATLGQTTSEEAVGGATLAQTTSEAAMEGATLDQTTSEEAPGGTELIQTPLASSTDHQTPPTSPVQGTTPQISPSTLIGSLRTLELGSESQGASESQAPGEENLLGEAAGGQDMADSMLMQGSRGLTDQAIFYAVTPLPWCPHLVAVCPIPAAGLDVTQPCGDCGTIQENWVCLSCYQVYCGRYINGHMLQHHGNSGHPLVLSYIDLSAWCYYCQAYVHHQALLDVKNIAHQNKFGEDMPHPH
Settings: at 10 µM

| SMILES | inhibition |
| --- | --- |
| CN1c2ccccc2C(NCCCCCCC(=O)O)c2ccc(Cl)cc2S1(=O)=O (stereo not given) | 64.5% |
| CC(C)c1nnc(-c2ccc(-c3ccccc3)nc2)n1-c1cccc2nonc12 | 4.02% |
| O=C(CC1CC(c2ccc(F)cc2F)=NO1)N1CCOCC1 (racemic) | 99.4% |
| Cc1c[nH]c2ncnc(N3CCC(CN)(C(=O)Nc4cccc(OC(=O)N(C)C)c4)CC3)c12 | 25.2% |
| CN1[C@@H]2C[C@@H](O)C[C@H]1[C@@H]1O[C@@H]12 | 91.4% |
| Cc1cccc2c1CC[C@H](CN1CCC(c3c(Cl)cccc3Cl)CC1)C[C@@H]2O | -4.44% |
| CC(C)Oc1ccc(-c2nc(-c3cccc4c3CCC4NCCC(=O)O)no2)cc1C#N (stereo not given) | 25.6% |
| c1ccc(CCNc2nc(-c3ccccc3)cs2)cc1 | 79.1% |
| CC1(C)CCC(C)(C)c2cc(C#Cc3ccc(C(=O)O)cc3)ccc21 | -3.59% |
| O=C1CCC(c2ccccc2)(C2CCN(Cc3ccc(I)cc3)CC2)C(=O)N1 (stereo not given) | -1.98% |
| Cn1ncnc1COc1nn2c(-c3c(F)cccc3F)nnc2cc1C1CCC1 | 3.27% |
| OC[C@H]1O[C@H](O)C[C@@H](O)[C@@H]1O | -3.53% |
| CCCc1ccc(C(=O)O)cc1 | 29.1% |
| CC(C)(C)c1cc(C(C)(C)C)c2c(c1)C(O)(C(F)(F)F)C(=O)O2 (racemic) | -6.8% |
| CC(C)Cc1ccc(C(C)C(=O)NCCO)cc1 (stereo not given) | 5.6% |
| CC(C)(C)NCC(O)c1cc(Br)no1 (stereo not given) | 18.5% |
| CC(C)C(=O)OCC(=O)[C@@]12O[C@H](C3CCCCC3)O[C@@H]1C[C@H]1[C@@H]3CCC4=CC(=O)C=C[C@]4(C)[C@H]3[C@@H](O)C[C@@]12C | 7.25% |
| COc1cc(/C=C/C(N)=O)cc(OC)c1OC | 13.3% |
| C[C@]12CC[C@H]3C(=CCc4cc(O)ccc43)[C@@H]1CCC2=O | 53.8% |
| CCN(CC)C(=O)C1(c2ccccc2)CC1CN (stereo not given) | -2.35% |
| O=C(COc1cccc2c(=O)[nH]ccc12)c1ccccc1 | 65.9% |
| O=C(O)CCc1ccc(NCc2cccc3c2CCCN3CCOc2ccccc2)cc1F | 8.07% |
| CNC(=O)c1ccccc1Nc1nc(Nc2ccc3c(c2OC)CCC[C@H](N2CCN(CCO)CC2)C3)ncc1Cl | 11.5% |
| COC(=O)N1CC[C@@H]2[C@H]1CCC[C@@]2(O)C#Cc1cccc(C)c1 | 29.3% |

| SMILES | inhibition |
| --- | --- |
| Cc1nc2ccc(-n3ncc(C(=O)c4cc5ccccc5[nH]4)c3N)cc2[nH]1 | 100% |
| Cn1nnc(-c2ccc(-c3ccc(N4C[C@H](COP(=O)(O)O)OC4=O)cc3F)cn2)n1 | -2.24% |
| CC1=C(O)C(=O)[C@@H]2O[C@@H]2C1=O | -8.14% |
| COc1cc2c(cc1OC)CN(C(=O)/C=C/c1c(-c3ccccc3)n(C)c3ncccc13)CC2 | 33.3% |
| COc1cc(NC(=O)c2cccc(-n3cc(NC(=O)Nc4cccc(C)c4)cn3)c2)cc(OC)c1OC | 0.29% |
| COc1nc2ccc(Br)cc2cc1[C@@H](c1ccccc1)[C@@](O)(CCN(C)C)c1cccc2ccccc12 | 73.7% |
| CCOC(=O)[C@H](CCc1ccccc1)N[C@@H](C)C(=O)N1Cc2cc(OC)c(OC)cc2C[C@H]1C(=O)O | -0.68% |
| Cn1cc(C(=O)c2cccc3ccccc23)cc1C(=O)O | 25% |
| Nc1ncnc2c1c(-c1cnc3[nH]ccc3c1)nn2C1CCCC1 | 27.2% |
| Cc1cccc(Oc2cnc(=O)[nH]c2)c1 | 16.9% |
| C[N+]1(CC2CC2)[C@@H]2C[C@@H](OC(=O)[C@H](CO)c3ccccc3)C[C@H]1[C@@H]1O[C@@H]12 (stereo not given in full) | -9.14% |
| O=C(O[C@H]1[C@H](OC(=O)c2cccnc2)[C@@H](OC(=O)c2cccnc2)[C@H](OC(=O)c2cccnc2)[C@@H](OC(=O)c2cccnc2)[C@H]1OC(=O)c1cccnc1)c1cccnc1 | -5.99% |
| CNC(C)CC1CCCCC1 (stereo not given) | -3.99% |
| N=C(N)NCCC[C@H](N)C(=O)O | 3.94% |
| Cc1cc(-c2cc(OC(=O)c3ccccc3)ccc2Cl)cc2nnc(Nc3ccc(OCCN4CCCC4)cc3)nc12 | -4.96% |
| O=C1C2CC3CC1CC(O)(C3)C2 | 26.7% |
| CCCCN1[C@@H]2CC[C@H]1C[C@@H](OC(c1ccc(F)cc1)c1ccc(F)cc1)C2 | 7.33% |
| OCCn1cc(-c2ccc3c(c2)CC/C3=N\O)c(-c2ccncc2)n1 | -0.22% |
| C[C@@H]([C@H](O)c1ccccc1)N(C)C | -0.94% |
| O=C(c1ccc(OCCCc2c[nH]cn2)cc1)C1CC1 | 70.7% |
| O=C(O)CNC(=O)c1c(O)c2ccccc2n(Cc2ccccc2)c1=O | 81.7% |
| CN(C)[C@@H]1CCc2[nH]c3ccc(NC(=O)c4ccc(F)cc4)cc3c2C1 | 6.78% |
| Cc1ccc2c(c1)Cc1c(C(=O)NN3CCCCC3)nn(-c3ccc(Cl)cc3Cl)c1-2 | 1.48% |
| CC(C)(C)c1[nH]cnc1/C=c1\[nH]c(=O)/c(=C/c2ccccc2)[nH]c1=O | 77.4% |

| SMILES | inhibition |
| --- | --- |
| CCC(CC)C(c1ccc(Nc2nc3ccccc3s2)cc1)n1cncn1 (stereo not given) | 11.9% |
| C/C1=C/C[C@@H](/C(C)=C/c2csc(C)n2)OC(=O)C[C@H](O)C(C)(C)C(=O)[C@H](C)[C@@H](O)[C@@H](C)CCC1 | -9.51% |
| NC(Cc1ccc(O)cc1)C(=O)O (racemic) | 12.8% |
| CC(=O)N[C@H]1[C@@H](OC(C)C)O[C@H](COC(C)=O)[C@@H](OC(C)=O)[C@@H]1OC(C)=O | -0.18% |
| NCC1CC(=O)N(Cc2ccccc2)C1 (stereo not given) | 0.62% |
| CC(C)[C@@H]1C(=O)N(S(C)(=O)=O)[C@@H]2CCN(C(=O)/C=C/CN3CCCCC3)[C@H]21 | -9.25% |
| CC(OC(=O)NCC1(CC(=O)O)CCCCC1)OC(=O)C(C)C (stereo not given) | 3.02% |
| CC[n+]1c(-c2ccccc2)c2cc(N)ccc2c2ccc(N)cc21 | 2.78% |
| CSc1ccccc1OCC(O)CNC(C)C (stereo not given) | 8.76% |
| CCOC(=O)c1c(/C(C#N)=C\N)c2ccc(Cl)c(Cl)c2n1C | 0.46% |
| CC1(C)[C@H]2CC[C@@]1(C)[C@H](O)[C@@H]2O (racemic) | 31.2% |
| CN1CCN(c2ccc3ccccc3n2)CC1 | 44.6% |
| Nc1ncnc2c1ncn2[C@@H]1O[C@H](COP(=O)(O)OP(=O)(O)OP(=O)(O)O)[C@@H](O)[C@H]1O | -7.9% |
| CCNCc1cc(C(C)(C)C)c(O)c(C(C)(C)C)c1 | 36.2% |
| Cc1[nH]cnc1-c1ccc(Cl)cc1 | 80.5% |
| CNc1ccc([N+](=O)[O-])cc1-n1cnc(-c2ccc(C(F)(F)F)cc2)c1 | -2.07% |
| CS(=O)(=O)c1ccc(-c2cn3ccccc3n2)cc1 | 99.6% |
| Cc1cnc(Nc2ccc(F)cc2Cl)nc1-c1c[nH]c(C(=O)N[C@H](CO)c2cccc(Cl)c2)c1 | 54.4% |
| CC(=O)O[C@]1(C(C)=O)CC[C@H]2[C@@H]3C=CC4=CC(=O)CC[C@]4(C)[C@H]3CC[C@@]21C | 31.5% |
| O=C(O)c1ccccc1NCCc1ccccc1 | 42.4% |
| C[C@@H]1CN(CCCn2c3ccccc3c3ccccc32)C[C@H](C)N1 | 1.8% |
| CCC(=O)c1ccc(OCC(O)CN2CCN(c3ccccc3)CC2)cc1 (stereo not given) | 19.9% |
| O=c1c2ccccc2[se]n1-c1ccccc1 | 107% |
| CO[C@H]1/C=C\C=C(/C)C(=O)NC2=CC(=O)C(NCCN(C)C)=C(C[C@@H](C)C[C@H](OC)[C@H](O)[C@@H](C)/C=C(\C)[C@@H]1OC(N)=O)C2=O | 6.6% |

| SMILES | inhibition |
| --- | --- |
| NS(=O)(=O)Oc1ccc2c3c(c(=O)oc2c1)CCCCC3 | 91.6% |
| C[C@]12C=CC(=O)C=C1CC[C@@H]1[C@@H]2[C@@H](O)C[C@@]2(C)[C@H]1CC[C@]2(O)C(=O)COP(=O)(O)O | 22.1% |
| O=C(NCc1cccc(O)c1)Nc1nc(-c2ccncc2)cs1 | 3.24% and 13.9% |
| Cc1ccc(Cl)c(OCC(O)CNC(C)(C)C)c1 (stereo not given) | 14.8% |
| Cc1cc2sc(NC(=O)Cc3ccccc3)nc2cc1Cl | 19.7% |
| COc1ccc(-c2cnc3c(-c4cccc5ncccc45)cnn3c2)cc1 | -9.41% |
| CC1(C)CC[C@]2(NC(=O)C(C)(F)F)CC[C@]3(C)C(C(=O)C=C4[C@@]5(C)C=C(C#N)C(=O)C(C)(C)[C@@H]5CC[C@]43C)C2C1 (stereo not given in full) | 19.7% |
| CC(C)c1cc(C(C)C)c(-c2csc(N(CCN(C)C)Cc3cccnc3)n2)c(C(C)C)c1 | 1.94% |
| C=CC(=O)N1CCC[C@@H](n2nc(-c3ccc(Oc4ccccc4)cc3)c3c(N)ncnc32)C1 | 73% |
| Cc1ccc(C)c(C(O)CNC(C)C)c1 (stereo not given) | 7.8% |
| CNC(=O)Oc1cccc2ccccc12 | 25.3% |
| C[C@H](CCC(=O)O)[C@H]1CC[C@H]2[C@@H]3[C@@H](O)C[C@@H]4C[C@H](O)CC[C@]4(C)[C@H]3CC[C@]12C | 62.8% |
| CCOC(=O)C1=C(N)Oc2ccc(Br)cc2[C@H]1[C@H](C#N)C(=O)OCC | 52.9% |
| CCC[C@H](N[C@@H](C)C(=O)N1[C@H](C(=O)O)C[C@@H]2CCCC[C@@H]21)C(=O)O | -9.35% |
| Nc1nc(Nc2ccc3c(c2)CC[C@@H](N2CCCC2)CC3)nn1-c1cc2c(nn1)-c1ccccc1CCC2 | 2.38% |
| CC(=O)O[C@@H]1CC[C@@]2(C)[C@@H](CC[C@]3(C)[C@@H]2C(=O)C=C2[C@@H]4[C@@H](C)[C@H](C)CC[C@]4(C)CC[C@]23C)[C@@]1(C)C(=O)O | -8.47% |
| Cc1nc(N(C)C(=O)Cc2ccc(-c3ccccn3)cc2)sc1S(N)(=O)=O | 23.9% |
| Cc1cc(C)cc(NC(=O)Cc2ccc(OC(C)(C)C(=O)O)cc2)c1 | -3.44% |
| CCC[N+]12C3C[C@H](C4C(O)[C@]5(C[C@@H]41)c1ccccc1N(C)[C@@H]35)[C@H](CC)[C@H]2O (stereo not given in full) | 26.3% |
| COc1cccc2c1c(O)c(C(=O)N(C)c1ccc(C(F)(F)F)cc1)c(=O)n2C | -4.13% |
| O=C(Nc1ccc(C(F)(F)F)cn1)N1CCN(c2ncccc2C(F)(F)F)CC1 | -6.44% |
| Cc1ccc(C(=O)Nc2ccc(CN3CCN(C)CC3)c(C(F)(F)F)c2)cc1C#Cc1cnc2[nH]ncc2c1 | 69% |
| CN[C@H]1C[C@@H](N)[C@H](O)[C@@H](O[C@@H]2O[C@H](CO)[C@H](O)[C@@H]3OC4(O[C@H]23)O[C@H]([C@@H](N)CO)[C@H](O)[C@H](O)[C@H]4O)[C@@H]1O (stereo not given in full) | 6.11% |
